aDG glyco up = increases alpha dystroglycan glycosylation. Pro5-aDG cells, alpha-DG glycosylation AlphaScreen (IIH6); 0% Pro5, 100% B10-LARGE cell signal. AID 624168. 0.22% of 360,000 active. activation, % at 10 µM;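 active = activation of at least 8% versus controls, or a plate z-score of at least 8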;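 note: Pro5 are CHO cells carrying HIG-tagged alpha-DG that lacks glycosylation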
MPTP block = permeability transition pore inhibition; inhibition, % at 10 µM; AID 602449; isolated mouse mitochondria, Ca2+ swelling absorbance, 30 min; 1.4% of 360,000 active;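 active = inhibition of 50% or more, scaled per plate between neutral and stimulator controls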;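 note: 0% = DMSO wells given calcium and 100% = 1 mM EGTA wells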
NadD inh = inhibitors of Staphylococcus aureus NadD. inhibition, % at 20 µM. 0.78% of 360,000 active. purified NadD enzyme, colorimetric absorbance read-out; in the data active = inhibition above about 26%
TAG inh = reduces triacylglycerol accumulation in H9c2 cells | Nile Red lipid (TAG) fluorescence; cells loaded with 200 µM oleic acid | inhibition, % at 12.5 µM | 0.66% of 230,000 active;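 active = pattern-corrected inhibition of lipid staining of at least 50% with the nuclear-stain viability signal not falling by more than 50%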;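 note: 0% = DMSO wells and 100% = triacsin C control wells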
NadD conf = NadD (S. aureus) inhibition, single concentration confirmation | shares compounds with NadD inh | purified S. aureus NadD, colorimetric enzyme assay | inhibition, % at 20 µM | 13% of 2,000 active; in the data active = inhibition mostly above about 42%, no sharp cut-off; inactive = mostly below about 42%
* = called active by the depositor; · = not tested or not shown. Only some compounds are listed: those with a hit (about 2.7% of all), similar ones and a draw of the others.

SMILES	aDG glyco up	MPTP block	NadD inh	TAG inh	NadD conf
CC(C)n1cnnc1SCC(=O)Nc1cccnc1Cl	-0.1	0.0	-6.6	25.7	·
Nc1ccc(Cc2ccc(N)c(O)c2)cc1O	0.3	0.2	36.8*	·	24.8
N#CC1=C(S)N=C(N)C(c2nc(-c3ccccc3)cs2)C12CCCC2 (configuration not stated)	0.0	-5.3	52.1*	-7.4	72.6*
CCN(CC)c1ccc(NC(=O)Cn2c(C(C)NC(=O)c3ccc(C)cc3)nc3ccccc32)cc1 (configuration not stated)	-0.3	0.9	34.0*	-0.5	1.6
O=C(NC(CO)(CO)CO)[C@@H]1CCCN1S(=O)(=O)c1cccc2cccnc12	-0.2	-0.5	-0.6	-7.0	·
COc1ccccc1/C=C/CN1CCC(Oc2cc(C(=O)NC3CC3)ccc2OC)CC1	0.0	0.1	-7.1	·	·
O=C(Nc1ccc2c(c1)OCCO2)c1cc2sccc2n1Cc1ccc(F)cc1	0.7	-1.1	6.9	42.9	·
COc1cc(NS(=O)(=O)c2ccc(NC(=O)/C(=C/c3ccccc3Cl)NC(=O)c3ccccc3)cc2)nc(OC)n1	0.1	0.8	33.1*	·	48.9*
CCOC(=O)C1=C(Nc2ccc(OC)cc2)C(N)=NC1=N	0.0	-0.8	-7.2	29.2	·
O=C1OC(c2cccs2)=N/C1=C\c1ccc(-c2ccccc2Cl)o1	0.0	0.0	39.5*	·	4.4
C=CCn1c(O)c(C2=c3ccccc3=NC2=O)s/c1=N/c1nccs1	-0.4	6.5	32.8*	25.4	4.4
Cn1c(N)c(C(=O)COC(=O)c2cc(-c3ccco3)nc3ccccc23)c(=O)n(C)c1=O	0.0	2.4	58.9*	5.1	74.0*
Cn1cnnc1SCc1ccc(-c2ccc(Br)cc2)o1	0.0	38.6	40.8*	·	13.4
Clc1ccc(/C=N/NC2=Nc3cccc4cccc2c34)cc1	0.2	6.1	30.2*	·	16.7
O=C(N/N=C/c1ccccn1)c1cc(-c2ccc(Cl)cc2)nc2ccccc12	-0.3	3.4	31.0*	·	6.1
O=C(CSc1nnc(-c2ccccn2)n1Cc1ccco1)c1ccc(-c2ccccc2)cc1	0.0	2.3	50.0*	·	9.0
COc1ccc(-c2nc(-c3ccccc3)nc(N3CCN(C)CC3)c2C#N)cc1	0.0	-2.8	-5.8	44.4	·
CCOC(=O)c1cc(CC)sc1NC(=O)c1ccc(N2CCOCC2)c([N+](=O)[O-])c1	-0.2	4.4	-0.9	·	·
Cc1nc(SCC(=O)c2cc3ccccc3oc2=O)c(C#N)c(-c2cccs2)c1C(=O)Nc1ccccc1	-0.5	1.5	32.5*	-7.9	2.0
COc1ccccc1-c1cc(C(=O)N/N=C/c2ccc(C)s2)c2ccccc2n1	-0.5	2.3	32.2*	-50.1	16.2
O=c1[nH]c(C2CCCN(S(=O)(=O)c3cccc(Cl)c3)C2)nc2c1nnn2Cc1ccc2c(c1)OCCO2 (configuration not stated)	-0.4	-1.2	58.3*	·	57.3*
C=C(C)CN(CC)c1nc(N)c2c(N)nc3c(c2c1C#N)CC(=O)N3C12CC3CC(CC(C3)C1)C2	-0.4	1.7	34.9*	-84.5	14.8
C=CCN1C=C/C(=C\C=C(C#N)C#N)c2ccccc21	0.7	48.5	0.3	-8.7	·
OC(CNCCC1C=Nc2ccccc21)Cn1c2ccc(Cl)cc2c2cc(Cl)ccc21 (configuration not stated)	-0.8	3.3	34.0*	·	20.3
Cc1cc2c(N)cccc2nn1	0.4	7.0	36.6*	15.2	-0.3
SMILES	aDG glyco up	MPTP block	NadD inh	TAG inh	NadD conf
N=c1sccn1CC(=O)NC(c1ccccc1)c1ccccc1	-0.2	-0.2	-4.8	30.3	·
N#Cc1c(N(CCO)CCO)nc(N)c2c(N)nc3c(c12)CC(=O)N3CC1CCCO1 (configuration not stated)	-0.2	-0.1	-18.4	-3.3	·
O=[N+]([O-])c1cnccc1-n1nnc2ccccc21	0.1	1.7	1.2	·	·
Cc1cc(C)n(-c2cc(N3CCN(S(=O)(=O)c4ccc5ccccc5c4)CC3)ccc2[N+](=O)[O-])n1	0.3	0.1	50.1*	-15.9	41.1
COc1ccccc1NS(=O)(=O)c1ccc(N/N=C/c2c(C)nn(-c3ccccc3)c2N2CCCC2)c([N+](=O)[O-])c1	-0.9	12.1	38.0*	·	14.1
O=C(O)c1ccccc1NS(=O)(=O)c1ccc(NN=Cc2cccc(Cl)c2)c([N+](=O)[O-])c1	-0.1	39.9	31.0*	-0.3	11.0
O=C(Nc1cccc(Cl)c1)c1nc[nH]c1C(=O)NCCN(CCNC(=O)c1[nH]cnc1C(=O)Nc1cccc(Cl)c1)CCNC(=O)c1[nH]cnc1C(=O)Nc1cccc(Cl)c1	-0.1	0.4	58.8*	74.6*	9.4
Cc1noc(C)c1NC(=O)N(C)C[C@@H]1OCc2cnnn2CCCC(=O)N([C@H](C)CO)C[C@@H]1C	-0.1	-0.5	-0.6	3.6	·
COc1cc(CNCCc2ccc(S(N)(=O)=O)cc2)ccc1OCC(=O)NC1CCCCC1	-0.3	-1.9	-13.8	·	·
OCCCNc1ncnc2c1ncn2[C@H]1CN(Cc2ccc(-c3ccccc3)cc2)C[C@@H](CO)O1	0.2	0.4	-6.5	3.7	·
CC(Oc1ncnc2ccccc12)C(=O)Nc1cccc(S(=O)(=O)N2CCOCC2)c1 (configuration not stated)	-0.3	0.2	1.5	·	·
O=C1/C(=C/c2ccc(S(=O)(=O)O)cc2S(=O)(=O)O)CCc2ccccc21	0.1	0.9	6.6	·	·
CCC(C)(C)C1CCC2(CC1)NC(=O)N(CC(=O)NC(C)CCc1ccccc1)C2=O (configuration not stated)	0.1	0.4	47.9*	22.4	-21.3
CCOC(=O)c1cc(S(=O)(=O)N(C)Cc2ccccc2)cn1C	0.0	-1.2	-3.5	·	·
C[C@@H]1CN([C@H](C)CO)C(=O)CCCn2cc(nn2)CO[C@H]1CN(C)C(=O)Nc1ccccc1C(F)(F)F	0.1	0.9	4.2	6.3	·
CCN(CC)C(=O)c1cccc(-c2csc(C(C)(NC(C)=O)c3ccc(OC)cc3)n2)c1 (configuration not stated)	-0.3	-0.5	0.5	-9.3	·
O=C(O)CCNc1cc(N2CCN(C(=O)c3ccco3)CC2)c2noc3c2c1C(=O)c1ccccc1-3	-0.2	6.0	28.4	·	·
CCOc1ccc(S(=O)(=O)N2CCN(S(=O)(=O)c3ccc(C(C)=O)cc3)CC2)cc1	0.0	-0.7	0.9	·	·
Cc1cccc(NC(=O)NCCCCc2ccccc2)c1	-0.1	13.7	-6.2	·	·
O=C(O)COc1ccccc1/C=N/NC(=O)c1cc(-c2ccc(Cl)cc2)nc2ccccc12	-0.1	2.7	23.7*	-4.4	53.0*
COc1ccc(-c2noc(CNS(=O)(=O)c3ccc(NC(C)=O)cc3)n2)cc1	-0.1	-1.2	-4.1	·	·
COc1ccc(/C=N/NC(=O)c2cc(-c3ccc(C)cc3C)nc3ccccc23)cc1COC(C)=O	0.0	5.0	37.5*	5.9	-3.0
Nc1cc(N)cc(C(=O)OCC(=O)Nc2cc(S(=O)(=O)N3CCCCC3)ccc2Cl)c1	-0.2	0.6	31.1*	-12.9	17.6
O=C1CC(/C=C/c2ccc([N+](=O)[O-])cc2)=Nc2ccccc2N1	-0.4	2.1	36.0*	28.2	1.5
Cc1cccc(NC(=O)c2nc[nH]c2C(=O)NCCCCNC(=O)c2[nH]cnc2C(=O)Nc2cccc(C)c2)c1	-0.4	0.4	36.7*	77.6*	10.8

Source: PubChem
